According to PubChem BioAssay (NCI):
About 79,000 compounds went through this panel and 15% of them were active in at least one assay; those are over-represented in the sample as a whole. A number with no mark means an inactive call. The source made the active and inactive calls. No stated cut-off is given here; in the data, active means growth inhibition above about 70%; inactive means the rest.

Experiment: NCI Yeast Anticancer Drug Screen. Data for the mlh1 rad18 strain (AID 175)
Conditions: S. cerevisiae mlh1 rad18 strain growth inhibition; at 50.0 µM; stronger effect = higher value
Procedure, shortened: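 Steps: expose repair-defective yeast to compound; measure growth; express inhibition against vehicle-treated controls.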
With `O=C1C(Cl)=C(N2C(=O)CCC2=O)C(=O)c2ccccc21` the growth inhibition was 89% (active). For `C/C(=N\NC(=S)N1CCCC1)c1nc2ncccc2[nH]1`, the growth inhibition was 82% (active). For `Clc1ccc(CN2COc3c(cc(Cl)c4cccnc34)C2)cc1Cl`, the growth inhibition was 47.9%. In the case of `Cc1cc(C)c2c(c1)sc1nncn12`, the growth inhibition is reported as 98.9% (active). With `O=[N+]([O-])C1=Cc2ccccc2S(=O)(=O)CC1` the growth inhibition was 97.9% (active). In the case of `O=C1CNCCCN2CCN(CCCNCC(=O)Nc3ccc(cc3)S(=O)(=O)c3ccc(cc3)NC(=O)CNCCCN3CCN(CCCNCC(=O)Nc4ccc(cc4)S(=O)(=O)c4ccc(cc4)N1)CC3)CC2`, the growth inhibition is reported as 98.7% (active). `O=C(Nc1ccccc1-c1nn(CN2CCNCC2)c(=S)n(CN2CCNCC2)c1=O)C(F)(F)F` showed a growth inhibition of 38.6%. With `O=[N+]([O-])c1ccc(/C(=C\c2ccccc2)Cn2ccnc2)cc1` the growth inhibition was 75.5% (active). For `Cc1ccc(S(=O)(=O)NNC2Oc3cc4c(cc3C(c3ccccc3O)C2C)OCO4)cc1` (centres undefined), the growth inhibition was 96.2% (active). Work on `CC1CCC(NCCOC(=O)c2ccc([N+](=O)[O-])cc2)CC1` (centres undefined) yielded a growth inhibition of 42.9%. For `Oc1cc(F)ccc1-c1ccc(F)cc1`, the growth inhibition was 84.7% (active). With `Cn1c(=O)cc[nH]c1=O` the growth inhibition was 14.2%. `CCOc1c(N=Nc2ccccc2OC)c(-c2ccccc2)nn1C(N)=S` gave a growth inhibition of 53.4%. Compound `CS(C)=O.[Cl-].[Cl-].[NH-]CC(O)CN(Cc1ccccc1)CC(O)CN.[Pt]` (centres undefined) has a growth inhibition of 7.75%. With `Clc1ccc(C2=CCN3CC=C(c4ccc(Cl)cc4)C23)cc1` the growth inhibition was 99.8% (active). For `CCOC(=O)C(Cc1cn(S(=O)(=O)c2ccccc2)c2ccccc12)(NC(C)=O)C(=O)OCC`, the growth inhibition was 75.5% (active). For `BrCC1(CBr)COC1`, the growth inhibition was 9.45%. For `O=C1CC(O)C=C1Nc1ccc(Cl)cc1` (centres undefined), the growth inhibition was 98.5% (active). For `COc1cc(NCCCCCNC(C)C)c2ncc(C)c(C)c2c1`, the growth inhibition was 55.4%. In the case of `Cc1ccc(C(c2ccc(N(C)C)cc2)c2ccc(N(C)C)cc2)cc1`, the growth inhibition is reported as 92.7% (active). For `COc1ccc(OC)c2c1C=C[C@H](C1(C)SCCS1)C2C(C)=O` (some centres undefined), the growth inhibition was 77% (active). For `CCOC(=O)c1cc2c(nc1NCc1ccc(OC)c(OC)c1)/C(=C/c1ccccc1)CCCC2`, the growth inhibition was 90.2% (active). For `N#Cc1ccccc1[N+](=O)[O-]`, the growth inhibition was 79.5% (active). In the case of `O=C1c2cccc3cc4ccccc4c(c23)C(=O)N1CCCNCCNCCCN1C(=O)c2cccc3cc4ccccc4c(c23)C1=O`, the growth inhibition is reported as 91% (active). For `CC(=O)Oc1ccc(N=[N+]([O-])c2ccc(OC(C)=O)cc2)cc1`, the growth inhibition was -13%. In the case of `CCOCCNc1ncnc2c1cnn2C`, the growth inhibition is reported as 39%. For `O=Cc1ccc(-c2nccc3c2[nH]c2ccccc23)o1`, the growth inhibition was -1.45%. With `O=c1oc2ccccc2c(O)c1C1=N/C(=N/N=C/c2ccc(Cl)cc2)SC1` the growth inhibition was 47.2%. For `Cc1ccccc1Oc1ccccc1N`, the growth inhibition was 81.8% (active). With `CCCCCCC(=O)Nc1ccc(OC(=O)CCCCCC)c(=O)cc1` the growth inhibition was 98.5% (active). In the case of `CC(=O)C(C(C)=O)C1C=CC=CC=C1`, the growth inhibition is reported as 96.9% (active). With `CC(=O)Nc1ccc(N=C2c3ccccc3-c3ccc(NC(C)=O)cc32)cc1` the growth inhibition was 98.2% (active). `C/C=C1\CC(C)(CC)C(C#N)(C#N)C(N)=C1C#N` (centres undefined) gave a growth inhibition of -28.7%. `Cc1cc(Cc2ccc(Cl)cc2)ccc1O` gave a growth inhibition of 47.9%. With `O=C1C=CC(=O)N1c1ccc(-c2nc3ccccc3o2)cc1` the growth inhibition was 90% (active). Compound `CCN(CC)CC(O)c1ccnc2c(O)cccc12` (centres undefined) has a growth inhibition of 51.9%. In the case of `Nc1ccc(O)c2c1C(=O)c1ccccc1C2O` (centres undefined), the growth inhibition is reported as 94.5% (active). In the case of `CC(=O)OC1CCC2(C)C(CCC3C4=CCC(C5COC(=O)C5)C4(C)CCC32)C1` (centres undefined), the growth inhibition is reported as 78.1% (active). With `CCN(CC)CCOc1ccc(NC(=S)Nc2ccc(OCC(C)C)cc2)cc1` the growth inhibition was 80.9% (active).
